Source: PubChem BioAssay (NCATS)
Inconclusive results are not listed. Active and inactive are the calls of the source. Calls follow the shape of the full dose curve. Peptide text beside a SMILES is read from it.

Test: qHTS Assay for Lipid Storage Modulators (AID 1519); as to activity change, negative = inhibition: % is scaled to controls: 0 for no effect and ±100 for the full control effect
Conditions: Drosophila S3 cells, BODIPY lipid droplet/cell ratio, laser cytometry; at 57.5 µM (top of the series); cells loaded with oleic acid
Method in brief: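 Cells seeded at 5,000 per well were treated with compounds over a concentration series and loaded with oleic acid (400 uM, as added). Lipid droplet fluorescence (488 nm excitation, 500-530 nm channel) was read by laser-scanning cytometry and normalized to 20 uM Triacsin C.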

Structure (SMILES) | activity change, negative = inhibition
CN(C)CCCOC1C(C(O)CO)OC2OC(C)(C)O[C@@H]21 (stereo partly specified) | 4.25% (inactive)
CCC(C)C(=O)OC1CCC=C2C=CC(C)C(CCC3CC(O)CC(=O)O3)[C@@H]21 (stereo partly specified) | 0.311% (inactive)
CC(=O)OC1CCC2C3CCc4cc(O)ccc4C3CCC12C (stereo unspecified) | -1.06% (inactive)
CC[C@@]12CCCN3CCc4c(n(c5ccccc45)[C@](O)(C(=O)OC)C1)C32 (stereo partly specified) | 6.08% (inactive)
NC(C(=O)O)[C@@H]1CC(Cl)=NO1 (stereo partly specified) | 6.89% (inactive)
CN1CC(=O)N=C1N | 4.35% (inactive)
OCC1OC([S-])[C@H](O)C(O)C1O.[Au+] (stereo partly specified) | 9.01% (inactive)
CC(C)C1CCC(C(=O)NC(Cc2ccccc2)C(=O)O)CC1 (stereo unspecified) | 5.23% (inactive)
CCC(CCC(C)C1CCC2C3CC=C4CC(O)CC[C@@]4(C)C3CC[C@@]12C)C(C)C (stereo partly specified) | 3.18% (inactive)
C[C@]12CCC(=O)C=C1CCC1C2C(=O)C[C@]2(C)C1CC[C@]2(O)C(=O)CO (stereo partly specified) | -0.346% (inactive)
OCC1O[C@H](OC2C(CO)O[C@@](O)(CO)C2O)C(O)C(O)C1O (stereo partly specified) | 5.94% (inactive)
CC1(C)OC2CO[C@]3(COS(N)(=O)=O)OC(C)(C)OC3C2O1 (stereo partly specified) | -0.118% (inactive)
CC1(C)OC2CC(=O)OC[C@@]23C1CC(=O)[C@]1(C)C3CC[C@@]2(C)C(c3ccoc3)OC(=O)C3O[C@@]321 (stereo partly specified) | 7.05% (inactive)
CC1=C(CCC(=O)O)c2cc3nc(cc4[nH]c(cc5[nH]c(cc1n2)c(C)c5C(C)O)c(C)c4C(C)O)C(C)=C3CCC(=O)O (stereo unspecified) | 3.12% (inactive)
CCOC(=O)C1=CC(OC(CC)CC)C(NC(C)=O)C(N)C1 (stereo unspecified) | 11.6% (inactive)
COC1C=CO[C@@]2(C)Oc3c(C)c(O)c4c(O)c(c5c(nc6cc(C)ccn65)c4c3C2=O)NC(=O)/C(C)=C\C=CC(C)C(O)[C@@H](C)C(O)C(C)[C@@H](OC(C)=O)C1C (stereo partly specified) | -13.7% (inactive)
COC(=O)C(Cc1ccccc1)NC(=O)C(N)CC(=O)O (stereo not drawn) (H-Asp-Phe-OMe; configuration not given here) | 5.29% (inactive)
C[C@]12C=CC(=O)C=C1CCC1C2C(O)C[C@]2(C)C1CC[C@]2(O)C(=O)CO (stereo partly specified) | 4.07% (inactive)
CC1(C)S[C@H]2C(NC(=O)[C@@H](N)c3ccc(O)cc3)C(=O)N2[C@@H]1C(=O)O (stereo partly specified) | 9.47% (inactive)

Structure (SMILES) | activity change, negative = inhibition
CC(C)=CCC[C@](C)(O)C1CC=C(C)CC1 (stereo partly specified) | 6.04% (inactive)
CO[C@]12C(COC(N)=O)C3=C(C(=O)C(C)=C(N)C3=O)N1CC1NC12 (stereo partly specified) | 3.3% (inactive)
Cc1cc(O)c(C=O)c2c1C(=O)Oc1c(C)c(O)c3c(c1O2)C(O)OC3=O (stereo unspecified) | 13.7% (inactive)
C[C@]1(c2ccccc2)OC(C(=O)O)=CC1=O | -2% (inactive)
CC(=O)N[C@H](CC(C)C)C(=O)O | 6.38% (inactive)
COc1c(O)cc(O)cc1O | -1.6% (inactive)
COc1ccc2cc(C(C)CO)ccc2c1 (stereo unspecified) | 8.58% (inactive)
COC1C=CO[C@@]2(C)Oc3c(C)c(O)c4c(O)c(c(C=NN5CCN(C)CC5)c(O)c4c3C2=O)NC(=O)/C(C)=C\C=CC(C)C(O)[C@@H](C)C(O)C(C)[C@H](OC(C)=O)C1C (stereo partly specified) | -0.247% (inactive)
CC1CCC(C(C)C)C(=O)C1 (stereo unspecified) | 1.11% (inactive)
CNC1CC(N)[C@H](O)[C@@H](O[C@@H]2OC(CO)C3OC4(OC(C(N)CO)C(O)C(O)C4O)O[C@@H]3[C@H]2O)C1O (stereo partly specified) | 3.46% (inactive)
CCCC(=O)O[C@]1(C(=O)CO)CCC2[C@@H]3CCC4=CC(=O)CC[C@]4(C)C3C(O)C[C@]21C (stereo partly specified) | 9.93% (inactive)
CC(=O)[C@]1(O)CCC2C3C=C(Cl)C4=CC(=O)C5CC5[C@@]4(C)C3CC[C@]21C (stereo partly specified) | 8.7% (inactive)
Cc1cc(O)c(C=O)c2c1C(=O)Oc1c(COC(=O)/C=C/C(=O)O)c(O)c(C(=O)O)c(C)c1O2 | 4.28% (inactive)
CC(=O)N[C@@H]1C(O)OC(CO)C(O)C1O (stereo partly specified) | 4.62% (inactive)
C/C1=C2N=C(/C=C3N=C(/C(C)=C4\[N-]C(C)(C5N=C1C(C)(CCC(=O)NCC(C)OP(=O)([O-])O[C@H]1C(O)C(n6cnc7cc(C)c(C)cc76)O[C@@H]1CO)C5CC(N)=O)C(C)(CC(N)=O)C4CCC(N)=O)C(C)(CC(N)=O)C\3CCC(N)=O)C(C)(C)C/2CCC(N)=O.[CH2-]C1OC(n2cnc3c(N)ncnc32)C(O)C1O.[Co] (stereo partly specified) | 3.3% (inactive)
O=C1OC(CO)C(O)C(O)C1O (stereo unspecified) | 6.29% (inactive)
CNC1C(OC2C(O[C@@H]3C(O)C(O)[C@@H](N=C(N)N)C(O)C3N=C(N)N)OC(C)[C@@]2(O)CO)OC(CO)C(O)C1O (stereo partly specified) | 8.79% (inactive)
Nc1nc2ncc(CNc3ccc(C(=O)NC(CCC(=O)O)C(=O)O)cc3)nc2c(=O)[nH]1 (stereo unspecified) | 5.18% (inactive)

Same assay, conditions: Drosophila S3 cells, BODIPY lipid droplet/cell ratio, laser cytometry; measured here: cell count channel max response; cells loaded with oleic acid

Structure (SMILES) | max response [%]
CN(C)CCCOC1C(C(O)CO)OC2OC(C)(C)O[C@@H]21 (stereo partly specified) | 11.4
CCC(C)C(=O)OC1CCC=C2C=CC(C)C(CCC3CC(O)CC(=O)O3)[C@@H]21 (stereo partly specified) | 8.24
CC(=O)OC1CCC2C3CCc4cc(O)ccc4C3CCC12C (stereo unspecified) | 7.54
CC[C@@]12CCCN3CCc4c(n(c5ccccc45)[C@](O)(C(=O)OC)C1)C32 (stereo partly specified) | 25.6
NC(C(=O)O)[C@@H]1CC(Cl)=NO1 (stereo partly specified) | 16.9
CN1CC(=O)N=C1N | 5.89
OCC1OC([S-])[C@H](O)C(O)C1O.[Au+] (stereo partly specified) | 5.52
CC(C)C1CCC(C(=O)NC(Cc2ccccc2)C(=O)O)CC1 (stereo unspecified) | 2.86
CCC(CCC(C)C1CCC2C3CC=C4CC(O)CC[C@@]4(C)C3CC[C@@]12C)C(C)C (stereo partly specified) | 9.21
C[C@]12CCC(=O)C=C1CCC1C2C(=O)C[C@]2(C)C1CC[C@]2(O)C(=O)CO (stereo partly specified) | 22.5
OCC1O[C@H](OC2C(CO)O[C@@](O)(CO)C2O)C(O)C(O)C1O (stereo partly specified) | 14.3
CC1(C)OC2CO[C@]3(COS(N)(=O)=O)OC(C)(C)OC3C2O1 (stereo partly specified) | 7.1
CC1(C)OC2CC(=O)OC[C@@]23C1CC(=O)[C@]1(C)C3CC[C@@]2(C)C(c3ccoc3)OC(=O)C3O[C@@]321 (stereo partly specified) | 20.2
CC1=C(CCC(=O)O)c2cc3nc(cc4[nH]c(cc5[nH]c(cc1n2)c(C)c5C(C)O)c(C)c4C(C)O)C(C)=C3CCC(=O)O (stereo unspecified) | 12.6
CCOC(=O)C1=CC(OC(CC)CC)C(NC(C)=O)C(N)C1 (stereo unspecified) | 14.9
COC1C=CO[C@@]2(C)Oc3c(C)c(O)c4c(O)c(c5c(nc6cc(C)ccn65)c4c3C2=O)NC(=O)/C(C)=C\C=CC(C)C(O)[C@@H](C)C(O)C(C)[C@@H](OC(C)=O)C1C (stereo partly specified) | -0.865
COC(=O)C(Cc1ccccc1)NC(=O)C(N)CC(=O)O (stereo not drawn) (H-Asp-Phe-OMe; configuration not given here) | -5.71
C[C@]12C=CC(=O)C=C1CCC1C2C(O)C[C@]2(C)C1CC[C@]2(O)C(=O)CO (stereo partly specified) | 19.1
CC1(C)S[C@H]2C(NC(=O)[C@@H](N)c3ccc(O)cc3)C(=O)N2[C@@H]1C(=O)O (stereo partly specified) | 17.1
CC(C)=CCC[C@](C)(O)C1CC=C(C)CC1 (stereo partly specified) | -2.85

Structure (SMILES) | max response [%]
CO[C@]12C(COC(N)=O)C3=C(C(=O)C(C)=C(N)C3=O)N1CC1NC12 (stereo partly specified) | 5.7
Cc1cc(O)c(C=O)c2c1C(=O)Oc1c(C)c(O)c3c(c1O2)C(O)OC3=O (stereo unspecified) | 7.17
C[C@]1(c2ccccc2)OC(C(=O)O)=CC1=O | -4.61
CC(=O)N[C@H](CC(C)C)C(=O)O | 8.9
COc1c(O)cc(O)cc1O | 3.65
COc1ccc2cc(C(C)CO)ccc2c1 (stereo unspecified) | 13.8
COC1C=CO[C@@]2(C)Oc3c(C)c(O)c4c(O)c(c(C=NN5CCN(C)CC5)c(O)c4c3C2=O)NC(=O)/C(C)=C\C=CC(C)C(O)[C@@H](C)C(O)C(C)[C@H](OC(C)=O)C1C (stereo partly specified) | 7.61
CC1CCC(C(C)C)C(=O)C1 (stereo unspecified) | 11.5
CNC1CC(N)[C@H](O)[C@@H](O[C@@H]2OC(CO)C3OC4(OC(C(N)CO)C(O)C(O)C4O)O[C@@H]3[C@H]2O)C1O (stereo partly specified) | 3.52
CC[C@H](C(=O)[C@H](C)[C@H](O)[C@H](C)CCc1ccc(C)c(O)c1C(=O)O)[C@H]1O[C@](CC)([C@@H]2CC[C@@](O)(CC)[C@H](C)O2)C[C@H]1C | -26.4
CCCC(=O)O[C@]1(C(=O)CO)CCC2[C@@H]3CCC4=CC(=O)CC[C@]4(C)C3C(O)C[C@]21C (stereo partly specified) | 7.86
CC(=O)[C@]1(O)CCC2C3C=C(Cl)C4=CC(=O)C5CC5[C@@]4(C)C3CC[C@]21C (stereo partly specified) | 4.22
Cc1cc(O)c(C=O)c2c1C(=O)Oc1c(COC(=O)/C=C/C(=O)O)c(O)c(C(=O)O)c(C)c1O2 | 6.76
CC(=O)N[C@@H]1C(O)OC(CO)C(O)C1O (stereo partly specified) | 4.28
C/C1=C2N=C(/C=C3N=C(/C(C)=C4\[N-]C(C)(C5N=C1C(C)(CCC(=O)NCC(C)OP(=O)([O-])O[C@H]1C(O)C(n6cnc7cc(C)c(C)cc76)O[C@@H]1CO)C5CC(N)=O)C(C)(CC(N)=O)C4CCC(N)=O)C(C)(CC(N)=O)C\3CCC(N)=O)C(C)(C)C/2CCC(N)=O.[CH2-]C1OC(n2cnc3c(N)ncnc32)C(O)C1O.[Co] (stereo partly specified) | 22.1
O=C1OC(CO)C(O)C(O)C1O (stereo unspecified) | 17.3
CNC1C(OC2C(O[C@@H]3C(O)C(O)[C@@H](N=C(N)N)C(O)C3N=C(N)N)OC(C)[C@@]2(O)CO)OC(CO)C(O)C1O (stereo partly specified) | 13.3
COc1cc(C2c3cc4c(cc3C(O[C@@H]3OC5COC(c6cccs6)OC5C(O)C3O)C3COC(=O)C23)OCO4)cc(OC)c1O (stereo partly specified) | 22.3
Nc1nc2ncc(CNc3ccc(C(=O)NC(CCC(=O)O)C(=O)O)cc3)nc2c(=O)[nH]1 (stereo unspecified) | 16.9
